Reference: PubChem BioAssay (NCATS)
Results filed as inconclusive are left out. The source made the active and inactive calls. Unless noted, calls follow the shape of the dose curve; as a rule, active = well fitted curve in the direction sought with a large enough effect; inconclusive = small, poorly fitted or top-dose-only effect, or another doubt; inactive = no such curve, though single readings can be large; an effect the other way counts as inactive or inconclusive.

Tests used:
[1] = Quantitative High-Throughput drug screen in 47 multiple myeloma cell lines against the NCATS MIPE library collection: VP6_DJ cell viability assay (AID 1919867); also: nearly all actives have a fitted effect of over 40% in size; also: potency is read from the fitted curve at half-maximal effect
Summary of the method: (§1)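 Readout: median RLU from CellTiter-Glo after 5 min at room temperature. Preceding step was 48 h drug treatment of 500 cells/well at 37 °C, 5% CO2, with DMSO-only and media-only control wells.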

[2] = Quantitative High-Throughput drug screen in 47 multiple myeloma cell lines against the NCATS MIPE library collection: PE2_PLB cell viability assay (AID 1919869); also: nearly all actives have a fitted effect of over 35% in size; also: potency is read from the fitted curve at half-maximal effect
Summary of the method: as §1

[3] = Quantitative High-Throughput drug screen in 47 multiple myeloma cell lines against the NCATS MIPE library collection: PCM6_Riken cell viability assay (AID 1919870); also: nearly all actives have a fitted effect of over 30% in size; also: potency is read from the fitted curve at half-maximal effect
Summary of the method: as §1

[4] = Quantitative High-Throughput drug screen in 47 multiple myeloma cell lines against the NCATS MIPE library collection: RPMI8226_ATCC cell viability assay (AID 1919871); also: nearly all actives have a fitted effect of over 30% in size; also: potency is read from the fitted curve at half-maximal effect
Summary of the method: as §1

[5] = Quantitative High-Throughput drug screen in 47 multiple myeloma cell lines against the NCATS MIPE library collection: OPM2_DSMZ cell viability assay (AID 1919872); also: nearly all actives have a fitted effect of over 30% in size; also: potency is read from the fitted curve at half-maximal effect
Summary of the method: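 Luminescent ATP measurement with CellTiter-Glo gives viability, scaled between DMSO-only wells (100%) and media-only wells (0%). Cells, 500 per well, faced library compounds for 48 hours at 37C.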

[6] = Quantitative High-Throughput drug screen in 47 multiple myeloma cell lines against the NCATS MIPE library collection: KMS11_JCRBsus cell viability assay (AID 1919873); also: nearly all actives have a fitted effect of over 50% in size; also: potency is read from the fitted curve at half-maximal effect
Summary of the method: as §1

[7] = Quantitative High-Throughput drug screen in 47 multiple myeloma cell lines against the NCATS MIPE library collection: KMS28BM_JCRB cell viability assay (AID 1919874); also: nearly all actives have a fitted effect of over 35% in size; also: potency is read from the fitted curve at half-maximal effect
Summary of the method: as §1

[8] = qHTS drug screen for cell cycle checkpoint inhibitors in PARPi-resistant BRCA-mutant ovarian cancer cell lines. (AID 1963452; calls by dose curve; also: potency is read from the fitted curve at half-maximal effect); conditions: PEO1/OlaR viability, CellTiter-Glo luminescence, 96 h; for Z-AUC: stronger effect = lower value
Summary of the method: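 PEO1, PEO4 and PEO1/OlaR ovarian cancer cells, 600 per well, exposed 96 h at 37C to a dilution series. Viability read by CellTiter-Glo luminescence, normalized to DMSO and empty wells; activity summarized as Z-AUC.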

[9] = qHTS for identification of novel therapeutic agents for treatment of microphthalmiaassociated transcription factor (MiT) renal cell carcinoma (RCC) (AID 1963991; calls by dose curve; also: potency is read from the fitted curve at half-maximal effect); conditions: CellTiter-Glo, 48 h; for Potency: active = Z-AUC below -0.8 in all three lines; for z-score: stronger effect = lower value
Summary of the method: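 Curves over 11 concentrations were fitted to CellTiter-Glo luminescence, scaled between empty wells (0%) and DMSO (100%) viability. Cells were UOK109, UOK124 and UOK145 TFE3-fusion RCC lines at 500/well, exposed 48 hours at 37 C.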

[10] = qHTS profiling for inhibitors of Plasmodium falciparum proliferation (AID 504749);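 also: 0% = DMSO vehicle and full inhibition = artemisinin control; nearly all actives have a fitted effect of over 60% in size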; conditions: P. falciparum in erythrocytes, SYBR Green DNA, 72 h, at 28.7 µM (top of the series)
Summary of the method: (§2)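 Fluorescence of SYBR Green-bound parasite DNA, read at 485/535 nm, served as the growth measure. Infected erythrocytes were cultured with compound 72 h; artemisinin (0.29 uM) and DMSO wells defined the normalization range.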

3D7 = experiment: as above; conditions: P. falciparum in erythrocytes, SYBR Green DNA, 72 h; series mostly up to 28.7 µM
Summary of the method: as §2

7G8 = experiment: as above; conditions: P. falciparum in erythrocytes, SYBR Green DNA, 72 h; series mostly up to 28.7 µM
Summary of the method: as §2

AA1029 = experiment: as above; conditions: P. falciparum in erythrocytes, SYBR Green DNA, 72 h; series mostly up to 28.7 µM
Summary of the method: as §2

AS120 = experiment: as above; conditions: P. falciparum in erythrocytes, SYBR Green DNA, 72 h; series mostly up to 28.7 µM
Summary of the method: as §2

ATS189 = experiment: as above; conditions: P. falciparum in erythrocytes, SYBR Green DNA, 72 h; series mostly up to 28.7 µM
Summary of the method: as §2

ATS95 = experiment: as above; conditions: P. falciparum in erythrocytes, SYBR Green DNA, 72 h; series mostly up to 28.7 µM
Summary of the method: as §2

C2A = experiment: as above; conditions: P. falciparum in erythrocytes, SYBR Green DNA, 72 h; series mostly up to 28.7 µM
Summary of the method: as §2

CP185 = experiment: as above; conditions: P. falciparum in erythrocytes, SYBR Green DNA, 72 h; series mostly up to 28.7 µM
Summary of the method: as §2

CP191 = experiment: as above; conditions: P. falciparum in erythrocytes, SYBR Green DNA, 72 h; series mostly up to 28.7 µM
Summary of the method: as §2

[11] = measured here: PEO1 parental Z-AUC
[12] = TFE3-RCC UOK109 viability, measured here: UOK109 Z-AUC
[13] = TFE3-RCC viability, measured here: UOK124 Z-AUC
[14] = TFE3-RCC viability, measured here: UOK145 Z-AUC

CC[C@@H]1C(=O)N(C)c2cnc(Nc3ccc(C(=O)NC4CCC(N5CCN(CC6CC6)CC5)CC4)cc3OC)nc2N1C(C)C (stereo not given in full)
Potency [1]: 1660 nM (active)
Potency [2]: 8330 nM (active)
Potency [3]: 1870 nM (active)
Potency [4]: 8330 nM (active)
Potency [5]: 118 nM (active)
Potency [6]: 29.6 nM (active)
Potency [7]: 37.2 nM (active)
Potency [8]: 87.1 nM (active)
Z-AUC [8, 11]: -2.37
Z-AUC ([8]; measured here: PEO4 Z-AUC): -1.84
Potency ([9]; TFE3-RCC UOK109 viability): 3720 nM (active)
z-score [9, 12]: -1.29
z-score [9, 13]: -2.06
z-score [9, 14]: -1.66

CN1c2cc(O)c(N=NC(N)=O)cc2CC1S(=O)(=O)O (stereo not given)
Potency [1]: inactive
Potency [2]: inactive
Potency [3]: inactive
Potency [4]: inactive
Potency [5]: 14800 nM (active)
Potency [6]: inactive
Potency [7]: inactive
Z-AUC [8]: 1.01 (inactive)
Z-AUC [8, 11]: 0.677
Z-AUC ([8]; measured here: PEO4 Z-AUC): 1.13
z-score [9, 12]: 0.359
z-score [9, 13]: 0.697
z-score [9, 14]: 0.51
activity, negative = inhibition ([10]; parasite line A): -0.188% (inactive)
activity, negative = inhibition ([10]; parasite line B): 7.8% (inactive)
Potency (3D7): inactive
Potency (7G8): inactive
Potency (AA1029): inactive
Potency (AS120): inactive
Potency (ATS189): inactive
Potency (ATS95): inactive
Potency (C2A): inactive
Potency (CP185): inactive
Potency (CP191): inactive

Cc1ccc(-c2ncn(-c3ccc(Nc4nccc(-c5cccc(N6CCOCC6)c5)n4)cc3)n2)cn1
Potency [1]: 29.6 nM (active)
Potency [2]: 372 nM (active)
Potency [3]: 37.2 nM (active)
Potency [4]: 132 nM (active)
Potency [5]: 296 nM (active)
Potency [6]: 74.3 nM (active)
Potency [7]: 74.3 nM (active)
Z-AUC [8]: -1.4 (inactive)
Z-AUC [8, 11]: -2.09
Z-AUC ([8]; measured here: PEO4 Z-AUC): -1.65
Potency ([9]; TFE3-RCC UOK109 viability): 264 nM (active)
z-score [9, 12]: -1.3
z-score [9, 13]: -2.07
z-score [9, 14]: -1.38

CC=CC1=C(C(=O)O)N2C(=O)[C@H](NC(=O)[C@H](N)c3ccc(O)cc3)[C@@H]2SC1
Potency [1]: 2960 nM (active)
Potency [2]: inactive
Potency [3]: inactive
Potency [4]: inactive
Potency [5]: inactive
Potency [6]: inactive
Potency [7]: inactive
activity, negative = inhibition ([10]; parasite line A): -3.61% (inactive)
activity, negative = inhibition ([10]; parasite line B): -5.72% (inactive)
Potency (3D7): inactive
Potency (7G8): inactive
Potency (AA1029): inactive
Potency (AS120): inactive
Potency (ATS189): inactive
Potency (ATS95): inactive
Potency (C2A): inactive
Potency (CP185): inactive
Potency (CP191): inactive
